Laboratory results: PubChem BioAssay AID2315 (National Center for Advancing Translational Sciences (NCATS), 2010)
Out of some 290,000 compounds screened, about 27,000 (9.3%) were called active. The sample holds actives, similar compounds and a random draw of the others, so the mix is not that of the screen. A number with no mark means an inactive call. Rule as the data show it: active = inhibition mostly above about 28% (no sharp cut-off); inactive = mostly below about 43%.

Assay: A qHTS for Small Molecule Inhibitors of Shiga Toxin; also: 0% is about no effect
Conditions: Vero cells, Shiga toxin protein synthesis inhibition reporter; at 38.7 µM, active compounds read high

Row | SMILES | inhibition
1 | O=C(c1ccccc1)c1ccc(OCC(O)CN2CCCC2)cc1 (configuration not stated) | 2.19%
2 | COCCNC(=O)C(c1ccc(C)cc1)N(C(=O)CCC(=O)Nc1ccccn1)c1cccc(C)c1 (configuration not stated) | 32.2%
3 | Cc1cccc(NC(=O)c2ccc(OCC(=O)NCc3ccccc3)cc2)c1C | -9.42%
4 | CC(NS(=O)(=O)c1ccc(Br)cc1)C(=O)NCC1CCCO1 (configuration not stated) | 25%
5 | COc1ccc(-c2ccc(C3C4C=CCCC4(C)C(=O)N3Cc3ccccc3)c(F)c2)cc1OC (configuration not stated) | -1.56%
6 | Cc1ccc(/C=C2\SC(=S)N(CCC(=O)Nc3ccc(O)cc3)C2=O)cc1 | 0.715%
7 | COc1ccc(S(=O)(=O)Nc2ccc(O)c(Sc3nc4ccccc4s3)c2)cc1 | -14.7%
8 | CCc1ccc(Oc2coc3cc(OC(=O)c4cc5ccccc5oc4=O)ccc3c2=O)cc1 | 22.7%
9 | Cc1ccc(NC(=O)COc2ccc(/C=C3/NC(=O)NC3=O)cc2)cc1 | 8.39%
10 | CCOc1ccc(OCc2cccc(C(=O)N(CC)CC)c2)cc1 | 160% (active)
11 | COc1ccc(/C(N)=N/OC(=O)Cc2ccccc2)cc1 | 90% (active)
12 | CC(Cc1cccs1)NC(=O)c1cccc(Cl)c1 (configuration not stated) | 62% (active)
13 | Cc1cc2ncn(CCCCOc3ccccc3)c2cc1C | -3.93%
14 | Cc1[nH][nH]c(=O)c1N=Nc1ccccc1 | -4.84%
15 | CCN(c1cccc(C)c1)S(=O)(=O)c1ccc(-c2coc(C)n2)cc1 | -6.9%
16 | Cc1cc2cc(CNC(=O)c3cccs3)ccc2[nH]1 | 21.3% (active)
17 | Cc1cccc(C(=O)Nc2ccccc2-c2nnn(CC(=O)Nc3ccc4c(c3)OCCO4)n2)c1 | -7.74%
18 | COC(=O)c1c(NC(=O)CCCC(=O)O)sc2c1CCCCC2 | -0.986%
19 | Cn1c(SCC(=O)C(C)(C)C)nnc1-c1ccccn1 | 51.8%
20 | COC(=O)c1cc(Cl)c(NC(=O)c2ccco2)cc1OC | 29.6%
21 | COc1ccc2c(c1)CCc1c(C(=O)N3CCc4ccccc4C3)noc1-2 | 26.1%
22 | CC1(C)Cc2cccc(OCC(=O)NCc3ccccc3)c2O1 | 21.1%
23 | COc1ccc(/C=N/Nc2ncnc3sc4c(c23)CCCC4)cc1O | 79.2% (active)
24 | Cc1onc(-c2ccccc2Cl)c1C(=O)NCCn1ccc2ccccc21 | -2.64%

Row | SMILES | inhibition
25 | O=C(Cc1ccccc1)Nc1cccc(C(=O)N/N=C/c2ccco2)c1 | 23.9%
26 | O=C(CSc1nc(C2CC2)nc2ccccc12)Nc1cccc(O)c1 | -5.2%
27 | COc1cccc(/C=C/c2ccc3ccccc3n2)c1OC(C)=O | 42.7% (active)
28 | Oc1ccc(Cl)cc1C1C=C(c2ccc3c(c2)OCO3)NC(c2c(F)cccc2Cl)N1 (configuration not stated) | 68.7% (active)
29 | CC(Oc1ccc(F)cc1)C(=O)N1CCN(c2ncccn2)CC1 (configuration not stated) | -12.5%
30 | Brc1ccc(-c2csc(N/N=C/c3cccnc3)n2)cc1 | 37%
31 | CC(OC(=O)c1ccccc1OCc1ccc(Cl)cc1)C(N)=O (configuration not stated) | -20.8%
32 | CC(=O)Nc1ccc(C(=O)N(C2=NC(C)CS2)c2ccc(Cl)cc2)cc1 (configuration not stated) | 32.9%
33 | O=C(C1CCC(=O)N(C2CC2)C1)N1CCN(c2ccc(Cl)cc2)CC1 (configuration not stated) | -16%
34 | Cc1ccc(C)c(C(=O)N2CCC(n3nccc3NC(=O)C3CC3)CC2)c1 | -24.8%
35 | O=C(NCCSc1ccccc1)c1ccco1 | 80.2% (active)
36 | COc1cccc(C(=O)Nc2ccc(N3CCN(C(=O)c4ccco4)CC3)cc2)c1 | 2.21%
37 | COCCN(C(=O)CCC(=O)Nc1nccs1)C(C(=O)NCCC(C)C)c1ccc(F)cc1 (configuration not stated) | -13.9%
38 | O=C(NCCc1ccccc1)C1CCN(S(=O)(=O)c2ccc(Br)s2)CC1 | 9.64%
39 | O=C(NCc1ccccc1)C1CCN(C(=O)Cc2ccccc2)CC1 | -23.8%
40 | CCCCC(C(=O)NC(C)(C)C)N(Cc1ccccc1)C(=O)c1snc(C(N)=O)c1N (configuration not stated) | -1.85%
41 | CCOC(=O)c1cnc(SCc2nc(N)nc(Nc3ccc(OC)cc3)n2)nc1N | 19.9%
42 | CCCc1nnc(NC(=O)CCC(=O)NC2CC2)s1 | -4.93%
43 | CC1CCCC(C)N1C(=O)CSc1nnnn1C1CCCC1 (configuration not stated) | 53.7% (active)
44 | O=C(CCCCCn1c(=S)[nH]c2ccsc2c1=O)NC1CCCCC1 | -10.2%
45 | COc1cccc(OCc2cc(C(=O)N3CCN(C(=O)c4ccco4)CC3)no2)c1 | 64.7% (active)
46 | Cc1ccc(NC(=S)NCCc2ccc(Cl)cc2)c(C)c1 | 13.6%
47 | O=C(NCCCN1CCCCC1)C1CCCN(c2ncnc3c2nc2n3CCCCC2)C1 (configuration not stated) | 4.24%
